Compound activity from PubChem.
Only some compounds are listed: those with a hit (about 0.93% of all), similar ones and a draw of the others.
CDC25B-CDK2 inh: human CDC25B-CDK2/CyclinA binding inhibition; P30305+P24941; HTRF CDC25B-CDK2/CyclinA binding, anti-His/anti-Flag; stronger effect = higher value; z-score (test concentration not listed); 94,000 tested, 0.72% active; in the data active means z-score above about 3.2
HIV TAR-Tat: HIV-1 TAR-Tat binding disruption; HIV-1 TAR RNA, Tat peptide displacement FRET; stronger effect = higher value; z-score (no concentration beside the values); 100,000 tested, 0.6% active; AID 1259389; active means z-score of 3 or more in at least 2 runs
The depositor's hits bear a star; x = no result shown.

SMILES	CDC25B-CDK2 inh	HIV TAR-Tat
Cc1cc(F)ccc1S(=O)(=O)N(C(=O)c1cccnc1)c1ccc2oc(=O)sc2c1	-3.3	1.1
CCOC(=O)c1ccc(N2CSC3=C(C#N)C(c4ccc(SC)cc4)CC(=O)N3C2)cc1 (stereo not drawn)	5.1*	-2.3
O=C1CC(c2ccco2)CC2=C1C(c1ccco1)Nc1ccccc1N2 (stereo not drawn)	-0.52	0.63
COc1ccc(Br)cc1C1CC(=O)N2CN(C)CSC2=C1C#N (stereo not drawn)	5	3.3
CCOc1ccc(C2CC(=O)N3CN(C(C)c4ccccc4)CSC3=C2C#N)cc1 (stereo not drawn)	5.3*	3.2
COc1ccc(NC(=O)CSc2ccsc2[N+](=O)[O-])cc1Cl	3	10*
CCOc1cc(C2C3=C(CCCC3=O)N(C)C3=C2C(=O)CCC3)cc(Cl)c1O	-0.94	0.39
N#Cc1nc(/C=C/c2cccs2)oc1N1CCC(Cc2ccccc2)CC1	0	-1.1
CN(C)CCCNc1cc(N2CCN(c3ccccn3)CC2)c2noc3c2c1C(=O)c1ccccc1-3	1.2	7.2*
Cc1cc(C(=O)C(=O)Nc2nnc(-c3ccco3)s2)c(C)n1-c1ccc(Cl)cc1	-1.3	19*
ON(Cc1ccccc1)Cc1ccccc1	-1.3	x
Cc1ccc(Nc2nc(-c3ccc(O)cc3)cs2)nc1	-1.6	1.9
Cc1cc(-n2sc(Cl)c(C)c2=O)ccc1Cl	-1.5	x
O=c1c(-c2ccc(O)cc2)coc2cc(O)cc(O)c12	-2.5	3.1
O=C(CCc1nc2sc3c(c2c(=O)[nH]1)CCCCC3)N1CCC(Cc2ccccc2)CC1	x	4.3*
CCN(CC)c1ccc(C2CC(=O)C3=C(C2)Nc2ccccc2NC3c2ccco2)cc1 (stereo not drawn)	1.2	25*
O=c1cc(-c2ccccc2)[nH]c(=S)[nH]1	-1.1	x
Cc1c(NC(=O)Nc2ccccc2Cl)sc2nc3n(c(=O)c12)CCC(C)CC3 (stereo not drawn)	-2.5	0.25
CCc1ccc(OCC2=NN(C(C)=O)C(c3ccc(OC(C)=O)cc3)O2)cc1 (stereo not drawn)	x	2.6
CC(=O)Nc1nc2c(s1)Cc1ccccc1-2	18*	x
COc1ccc(Nc2nnc(Cc3cccnc3)c3ccccc23)cc1Cl	-0.89	x
O=C(O)c1cnc[nH]1	3.9*	x
COc1ccc(NC(=O)C(C)Sc2nnc(Cc3c(C)nc4c(C)cccn4c3=O)n2C)cc1 (stereo not drawn)	7.2*	-0.94
Cc1c(C(=O)Nc2ccc(F)cc2)sc2nc[nH]c(=O)c12	x	1.6
Cn1c(SCc2cc(=O)c3cc(F)ccc3[nH]2)nnc1-c1cccs1	x	1.2
SMILES	CDC25B-CDK2 inh	HIV TAR-Tat
O=c1cc(CSc2nnc(-c3cccs3)o2)nc2sc(C3CCCCC3)nn12	-2	0.32
CCOc1c(Nc2ccc(N3CCC(C)CC3)cc2)c(=O)c1=O	x	-1.7
Cc1c2c(=O)n(-c3nc4ccccc4s3)nc-2cc(O)n1CCc1c[nH]c2ccccc12	2	9.2*
Cc1cc(C)cc(NC(=O)CSc2nc(-c3ccc(Cl)cc3)nc3cc(=O)[nH]n23)c1	x	23*
O=C(c1cccs1)C(O)c1cccs1 (stereo not drawn)	13*	-0.77
Cc1ccc(C)c(CNC(=O)c2cnc3sc4c(n3c2=O)CCCC4)c1	x	1.1
COc1ccc(N2CC(O)=C(c3nc4ccccc4c(=O)[nH]3)C2=N)cc1OC	-1.5	-0.02
COc1ccc(CCNC(=O)/C(C#N)=C/c2ccc[nH]2)cc1OC	-1	x
COc1ccc(Br)cc1C1CC(=O)N2CN(C3CCCCC3)CSC2=C1C#N (stereo not drawn)	-0.77	-0.3
Cc1cc(NC(=O)CN2C(=O)C(C)(C)c3cc(S(=O)(=O)N4CCCC4)ccc32)no1	x	-0.56
NC1(C(=O)O)CCCCC1	-1.7	x
O=C(O)CN(CC(=O)O)CC(=O)O	3.6*	x
COc1ccc(-c2noc(CN3CCCCC3)n2)cc1OC	-0.8	2
CCc1ccccc1N1CSC2=C(C#N)C(c3ccccc3)CC(=O)N2C1 (stereo not drawn)	6.9*	-1.2
Cc1nc(N2CCOCC2)c2c(C(=O)Nc3ccc4c(c3)OCCO4)c(C)oc2n1	x	0.2
O=S(=O)(c1ccc2ccccc2c1)N1CCN(Cc2ccc3c(c2)OCO3)CC1	-0.97	9*
COc1ccc2[nH]c(=O)cc(C(=O)O)c2c1	0.85	13*
COc1ccc(Br)cc1CNCCCSc1nnnn1C	-0.95	-0.33
COc1ccc2cc(C(=O)Nc3ccc(Cl)cc3)sc(=O)c2c1OC	0.18	6.4*
Cc1ccc(N2C(=O)N(c3ccc(Br)cc3)C3CS(=O)(=O)CC32)cc1 (stereo not drawn)	-1.8	-0.27
O=C(Nc1ccc2c(c1)OCCO2)C1CCN(S(=O)(=O)c2ccc3[nH]c(=O)ccc3c2)CC1	x	1.2
CCc1ccc(CNC(=O)C(CC)n2nc(C)n3c(cc4occc43)c2=O)cc1 (stereo not drawn)	-1.1	0.72
O=C(CSc1nc2ncccc2[nH]1)N1CCc2ccccc2C1	15*	1.7
CCSc1nnc(NC(=O)c2nn(-c3ccc(CC)cc3)ccc2=O)s1	1.2	0.22
CCOC(=O)c1noc2nc(C)nc(N3CCN(c4ccccc4)CC3)c12	x	0.17
SMILES	CDC25B-CDK2 inh	HIV TAR-Tat
CCc1nnc(SCC(=O)Nc2ccc(OC)cc2OC)c2cc3oc(C)cc3n12	x	2.5
O=C(Nc1ccccc1)N1CCc2cc3ccccc3nc21	-0.42	-0.04
COc1ccc(N2CSC3=C(C#N)C(c4ccccc4)CC(=O)N3C2)c(OC)c1 (stereo not drawn)	4.3*	-2
O=C(O)c1ccc2nc(-c3cccc(-c4nc5ccc(C(=O)O)cc5[nH]4)c3)[nH]c2c1	7.3*	x
O=C(c1csnn1)N1CCN(c2ccc(F)cc2)CC1	-0.71	-0.07
COc1ccc(/C=C/C(=O)CC(=O)/C=C/c2cccc(O)c2OC)cc1O	x	16*
O=C(O)/C=C/c1ccc(O)c(O)c1	-1.6	5.3
CCSc1nc2ccc(NC(=O)c3sc4nc(-c5ccncc5)ccc4c3N)cc2s1	-0.72	1.6
CC12CN3CC(c4ccccc4)(CN(C1)C3c1ccccc1O)C2=O (stereo not drawn)	-0.68	-1.3
CCOc1cc(C2CC(=O)N3CN(c4ccccc4)CSC3=C2C#N)cc(Br)c1O (stereo not drawn)	8.8*	31*
O=C(O)C1CCCN1c1ncc(Cl)cc1[N+](=O)[O-] (stereo not drawn)	x	-13
COc1cc(Cl)c(NS(=O)(=O)c2ccc3c(c2)CCCC(=O)N3)c(OC)c1	x	1.4
O=C(Nc1ccc(S(=O)(=O)NC2CC2)cc1)N1CCCC1	x	0.58
CC1CCCC(NC(=O)C2(C)Cn3c(cc4occc43)C(=O)N2Cc2ccco2)C1C (stereo not drawn)	x	4.2
NC(C(=O)O)C1CCCCC1 (stereo not drawn)	-0.39	x
O=c1[nH]cnc2sc(N3CCCCCC3)nc12	-0.79	0.91
CN(Cc1ccccc1)C(=O)CSc1nc(-c2ccc3c(c2)OCO3)nc2cc(=O)[nH]n12	x	26*
O=C(Cn1cnc(S(=O)(=O)N2CCc3ccccc32)c1)Nc1ccc2c(c1)OCCO2	x	-0.37
COc1ccc(-n2nc3ccc(N)cc3n2)cc1Cl	2	16*
